# Test results taken from PubChem BioAssay (NCI).
# The panel holds about 83,000 compounds, 20% with a hit somewhere; the sample as a whole holds those more often.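 Cell lines were cultured in 96-well plates, exposed to a single compound concentration, and assessed for percent growth 48 hours later.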 Calls of active or inactive are those of the source. Rule for the calls: active = growth percent below 10; inactive = the rest.
# System: MDA-MB-468 breast
# Assay: NCI-60 one-dose screen, 48 h (100 = growth as untreated, 0 = no growth, -100 = all killed)
# Conditions: 10 µM unless noted
row,SMILES,growth
1,O=C(OCc1nc2nc(Cl)nc(N3CCOCC3)c2[nH]1)n1ccnc1,-26.9% (active)
2,C=C1CC[C@@H]2C(C)(C)[C@H](O)CC[C@@]2(C)[C@@H]1COc1ccc2ccc(=O)oc2c1,44.1% (inactive)
3,COc1ccc(Oc2c(I)cc(CC(NC(C)=O)C(=O)O)cc2I)cc1 (stereo not drawn),75.8% (inactive)
4,CC1(C)CC[C@]2(CO)CC[C@]3(C)C(=CC[C@@H]4[C@@]5(C)CC[C@H](NCO)C(C)(C)[C@@H]5CC[C@]43C)[C@@H]2C1,-70.1% (active)
5,COc1cc(/C=C/c2cc(/C=C/c3ccc(O)c(OC)c3)n(C(=O)Nc3ccc(F)cc3)n2)ccc1O,-14.6% (active)
6,O=C(/C(=C\c1ccc([N+](=O)[O-])cc1)S(=O)Cc1ccc(Cl)cc1)c1ccc(Cl)cc1 (stereo not drawn),74% (inactive)
7,COc1ccc(/C=C2\COc3ccc(O)cc3C2=O)c(OC)c1OC,48.8% (inactive)
8,CC1OC2CC(=O)OC2C2=C1C(=O)c1c(O)cccc1C2=O (stereo not drawn),-73.4% (active)
9,O=[N+]([O-])c1ccccc1CN1CCCCC1,89.3% (inactive)
10,COc1ccc(Nc2nn3c(SCC(=O)c4ccc(C)cc4)nnc3s2)cc1,87.1% (inactive)
11,COc1c(O)cc2c(c1CC=C(C)C)OC(=O)c1c(cc(O)c(CC=C(C)C)c1O)O2,27.9% (inactive)
12,CCN(CC)c1ccc(/C=C(\C#N)c2cc3ccccc3[nH]2)cc1,47.3% (inactive)
13,[2H]C([2H])([2H])Oc1cc(F)ccc1/C=C/C(=O)/C=C(/C=C/c1ccc(F)cc1OC([2H])([2H])[2H])OB(F)F,46.1% (inactive)
